Source: PubChem BioAssay AID602342 (Broad Institute, 2012)
Among all 340,000 compounds or so, about 1,000 (0.29%) were called active.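 Rule for the calls: active = mean replicate activation score at least 90 and every replicate individually at or above 90; inconclusive = only one of the two criteria met; inactive = neither criterion met.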 What follows is part of a selection rich in actives, with near analogues and random picks from the rest.

Experiment: miR-122 Renilla sensor signal increase in Huh7, primary screen, miR-122 inhibitor project, cell-based, single point, plate reader (AID 602342);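 note: higher luciferase means less miR-122 activity so hits act as miR-122 inhibitors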
Details: Huh7 miR-122 Renilla luciferase sensor, 48 h, hits give high values; at 12.5 µM unless noted

Row | Compound | activation (reporter increase)
1 | C[C@]12CCC3C(CC[C@H]4C[C@@H](O)CC[C@]34C)C1CC[C@@H]2O (stereo not given in full) | -9.92% (inactive)
2 | C[C@]12CC[C@H](O)C[C@H]1CC[C@@H]1C2CC[C@]2(C)[C@@H](C3=CC(=O)OC3)[C@@H](O)C[C@]12O (stereo not given in full) | 339% (active)
3 | C[C@]12CCC3C(CC[C@H]4C[C@@H](O)CC[C@]34C)C1C[C@@H](O)[C@H]2O (stereo not given in full) | -6.69% (inactive)
4 | COC(=O)[C@H]1[C@H](CO)[C@H]2Cn3c(ccc(-c4ccccc4F)c3=O)[C@@H]1N2C(=O)C1CCC1 | 3% [at 16.7 µM] (inactive)
5 | COc1ccc(-n2nnnc2C(c2cccc3ccccc23)N2CCC(n3c(=O)[nH]c4ccccc43)CC2)cc1 (stereo not given) | -6.36% (inactive)
